# Measured values reported in PubChem BioAssay (NCATS).
# Inconclusive results are not listed. Entries that show only a call come without a potency. Unmarked numbers belong to inactive results. Active and inactive are the calls of the source. Calls follow the shape of the dose curve; as a rule, active = well fitted cell-killing curve with a large enough effect; inconclusive = small, poorly fitted or top-dose-only effect, or effect the other way; inactive = flat fitted curve, though single readings scatter.
# System: Es-2
# Assay: Primary qHTS to identify gynecologic anti-cancer compounds using libraries of approved drugs and bioactive compounds (AID 1345084); also: nearly all actives have a fitted effect of over 55% in size
# Settings: Gynecologic cancer cell panel viability, ATPlite luminescence, 48 h; series mostly up to 57.5 µM
# Procedure, shortened: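 ATP-based viability (ATPlite), 1,000 cells/well, 16 h pre-incubation, 48 h compound at 37 C, 5% CO2, 15 min RT before read.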
# Potency is read from the fitted curve at half-maximal effect.
SMILES,Potency,"activity change, negative = cytotoxicity"
CNc1cccc(CCOc2ccc3c(c2)CN(CC(F)(F)F)C(=O)[C@H](CC(=O)O)C3)n1,inactive,
CC(C)(O)c1ccn2c(-c3ccc(F)c(-c4ccc(F)cc4C#N)c3)cnc2c1F,inactive,
Cc1[nH]c2ccccc2c1CCNCc1ccc(/C=C/C(=O)NO)cc1,0.355 µM (active),
C[C@@H]1O[C@@H](O[C@H]2[C@@H]3C=CO[C@@H](O[C@@H]4O[C@H](CO)[C@@H](O)[C@H](O)[C@H]4O)[C@@H]3[C@@]3(CO)O[C@@H]23)[C@H](O)[C@H](OC(=O)/C=C/c2ccccc2)[C@H]1O,inactive,
C=C1C(=O)OC[C@@H]1C/C=C(\C)CC1CC(C)C(=O)O1 (stereo partly specified),inactive,
COc1ccc(S(=O)(=O)n2cnc3cc(C)c(C)cc32)cc1,inactive,
C[C@@H]1O[C@@H](O[C@H]2CC[C@@]3(C)C(CC[C@]4(C)C3CC=C3[C@@H]5CC(C)(C)CC[C@]5(C(=O)O[C@@H]5O[C@H](CO)[C@@H](O)[C@H](O)[C@H]5O)CC[C@]34C)[C@]2(C)CO)[C@H](O)[C@H](O[C@@H]2O[C@H](CO)[C@@H](O)[C@H](O)[C@H]2O)[C@H]1O (stereo partly specified),,-0.79% [at 11.6 µM]
CCCOc1ccc(S(=O)(=O)N2CCN(CCO)CC2)cc1-c1nc2c(CCC)cn(CC)c2c(=O)[nH]1,inactive,
COc1ccc(CCCN2CCC(COC(c3ccccc3)c3ccccc3)CC2)cc1,inactive,
CCNc1nc(Nc2cc(F)c(C(=O)N3CCOCC3)cc2OC)ncc1C(F)(F)F,inactive,
CC(=O)O[C@@H]1[C@@H](OC(C)=O)[C@H](C)O[C@@H](O[C@H]2[C@@H]3C=CO[C@@H](O[C@@H]4O[C@H](CO)[C@@H](O)[C@H](O)[C@H]4O)[C@@H]3[C@@]3(CO)O[C@@H]23)[C@@H]1OC(=O)/C=C/c1ccccc1,inactive,
